CYP2C19 activ = activators of human cytochrome P450 2C19; recombinant CYP2C19, luciferin-H EGE luminescence; active compounds read high; 0 = fully inhibited enzyme, 1 = untreated enzyme; activation factor at 5 µM; 96,000 tested, under 10 active;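 active means activation factor of at least 2 at 5 µM in the primary screen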;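 further: 0 = wells with 2.5 mM tranylcypromine and 1 = vehicle-only wells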
CYP2C9 act = increases human cytochrome P450 2C9 activity. recombinant CYP2C9, luciferin-H conversion, luminescence; active compounds read high; factor 1 = untreated enzyme, 0 = blocked. activation factor at 5 µM. P11712. 1.4% of 96,000 active;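 active means activation factor of 2 or more for CYP2C9 at a 5 µM dose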;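 further: 0 = sulfaphenazole-blocked wells and 1 = vehicle-only wells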
Target sequence (P11712 whole entry, looked up): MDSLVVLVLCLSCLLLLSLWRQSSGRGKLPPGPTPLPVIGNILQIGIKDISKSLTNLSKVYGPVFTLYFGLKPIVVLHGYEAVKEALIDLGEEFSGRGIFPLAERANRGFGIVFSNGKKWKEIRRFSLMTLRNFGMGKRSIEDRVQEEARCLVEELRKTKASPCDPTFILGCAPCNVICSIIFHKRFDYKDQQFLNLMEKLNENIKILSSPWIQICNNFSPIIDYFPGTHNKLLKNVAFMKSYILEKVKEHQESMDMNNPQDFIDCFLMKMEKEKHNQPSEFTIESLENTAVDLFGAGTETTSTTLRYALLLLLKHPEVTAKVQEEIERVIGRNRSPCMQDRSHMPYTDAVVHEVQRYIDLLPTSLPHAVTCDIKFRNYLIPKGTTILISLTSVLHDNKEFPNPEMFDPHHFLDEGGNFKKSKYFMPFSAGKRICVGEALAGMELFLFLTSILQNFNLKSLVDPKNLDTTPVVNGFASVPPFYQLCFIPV
Cav32 inh = blocks human Cav3.2 T-type calcium channel. O95180. Cav3.2-expressing cells, Fluo-4 calcium fluorescence FDSS; active compounds read low. B-score at 10 µM. 4% of 100,000 active;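 active means single-dose well whose peak fluorescence ratio is a statistical outlier from its plate by either plate-standardised score or position-corrected B-score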
CYP2C9 inh = human CYP2C9 inhibition | P11712 | CYP2C9 Supersomes, luciferin-H conversion, luminescence | inhibition, % at 5 µM | 20% of 96,000 active | AID 777;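 active means blocking of liver enzyme CYP2C9 beyond about 50% at 5 µM, limit read from the data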
CYP2C19 inh = blocks human cytochrome P450 2C19; CYP2C19 Supersomes, luciferin-H EGE luminescence, 30 min; 21% of 96,000 active; inhibition, % at 5 µM; AID 778;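 active means CYP2C19 inhibition above a set limit at 5 µM in the primary screen, cut at about 50% in these data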;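 further: plate controls were negative control wells for no effect and 2.5 mM tranylcypromine positive control for full effect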
* marks the source's active call; other numbers are inactive results; nt = not tested or not shown. Only some compounds are listed: those with a hit (about 27% of all), similar ones and a draw of the others.

SMILES	CYP2C19 activ	CYP2C9 act	Cav32 inh	CYP2C9 inh	CYP2C19 inh
COc1ccc(C[C@H]2CN3C(=NC[C@H]3C)N2CCNC(=O)c2ccc(C)c(Br)c2)cc1	nt	nt	-1.4	nt	nt
CCN(CC)S(=O)(=O)c1cccc(-c2nnc(SCCCC(=O)c3ccc(F)cc3)o2)c1	0	0.1	-4.7*	87*	95*
c1ccc(CCn2nnnc2C(c2cccs2)N2CCN(Cc3ccc4c(c3)OCO4)CC2)cc1 (stereo not given)	0.4	0.5	-3.5	52*	56*
O=C(Nc1ccccc1C(=O)OCn1nnc2ccccc2c1=O)c1ccco1	1	0.7	-0.31	33	-2
CCOC(=O)C1CCN(Cc2ccccc2C(F)(F)F)CC1	0.7	0.7	-0.36	34	26
CC(C)CC(=O)c1c[nH]c(C(=O)NCCCN2CCOCC2)c1	1.2	1.1	-0.067	-9	-17
O=C(N/N=C/c1c[nH]c2ccc(Br)cc12)c1ccn(Cc2ccc(Cl)cc2Cl)n1	0.9	0.7	-1.5	35	14
CCn1c(SC(=O)NC2CCCCC2)nnc1-c1cccs1	0.5	0.8	-0.0018	25	53*
CSc1ccc(N2C(=O)NC3(CCCCC3)C2=O)cc1	0.3	1.1	-0.48	-8	70*
CC(C)C(=O)NC(=S)Nc1ccc(S(=O)(=O)NC(C)(C)C)cc1	0.6	0.5	-1.1	50*	37
O=C(Nc1ccccc1)c1ccc(NCc2ccco2)c(S(=O)(=O)N2CCOCC2)c1	0.1	0.1	-3.3	90*	87*
Cc1noc(C)c1CSc1nnc2sc3ccccc3n12	0.2	1	0.27	2	78*
COC(=O)C1=C(C)NC(=O)CC1c1ccccc1 (stereo not given)	nt	nt	-0.23	nt	nt
COC(=O)c1ccccc1NC(=S)NC(NC(=O)c1ccco1)C(Cl)(Cl)Cl (stereo not given)	0.6	0.1	-1.1	88*	42
Cc1ccccc1N(C(=O)Cn1nnc(-c2cccs2)n1)C(C(=O)NCCC(C)C)c1ccco1 (stereo not given)	0.4	0.2	-3.5*	84*	60*
C=CCn1c(-c2ccco2)n[nH]c1=S	0.8	1	-0.54	-1	20
COc1ccc2[nH]c(C)c(CN3CCCCC3)c(=O)c2c1	1.1	1.1	0.047	-12	-12
N#Cc1nc(-c2ccccc2Cl)oc1NCc1ccco1	0.4	0.2	-3.6	83*	64*
N#CC(C(=O)OCc1ccccc1)c1nc2ccccc2nc1N1CCOCC1 (stereo not given)	0.5	0.6	-3.7	40	50*
NC(=O)c1c(NC(=O)CSc2nnc(-c3ccccc3)n2CC2CCCO2)sc2c1CCC2 (stereo not given)	0.2	0.1	0.38	91*	80*
Cn1c(-c2ccc(F)cc2)cnc1SCC(=O)N1CCCCC1	0.4	1	0.2	-4	62*
CCCn1nnnc1NC(=O)c1ccc(C)cc1Cl	0.6	0.7	-0.58	26	38
CN(C)S(=O)(=O)Nc1ccc2c(c1)Cc1ccccc1-2	0.6	0.1	-0.14	94*	43
CCOC(=O)C(C)Oc1ccc(C2NC(=O)NC(C)=C2C(C)=O)cc1Br (stereo not given)	0.7	0.3	-0.37	72*	31
O=C(Nc1ccc(Cn2cccn2)cc1)c1ccc(COc2ccc(Br)cc2)cc1	1	0.8	-0.46	17	-1
SMILES	CYP2C19 activ	CYP2C9 act	Cav32 inh	CYP2C9 inh	CYP2C19 inh
OCCCn1c(CCNc2nc(-c3ccc(F)cc3)cs2)nc2cc(C(F)(F)F)ccc21	nt	nt	-1.1	nt	nt
COC(C/C=C/C(=O)COCc1ccccc1)OC	nt	nt	0.53	nt	nt
CCCc1nnc(SCC(=O)O)n1/N=C/c1ccc2c(c1)OCO2	1	1	-0.022	2	-1
Cc1cc(Oc2nnnn2-c2ccccc2)ccc1Cl	0.4	0.4	-2.9	61*	58*
COc1ccc(/C=N\NC(=O)COc2ccc(C(C)(C)C)cc2)cc1Cn1nc(C)cc1C	0.5	0.1	-0.84	95*	53*
C=CCN1C(=O)C2(C(C#N)=C(N)Oc3n[nH]c(CCC)c32)c2ccccc21 (stereo not given)	1	1	-0.21	-1	-2
COC(=O)C1=C(N)c2ccccc2C1(C#N)c1ccccc1 (stereo not given)	0.8	0.7	-9*	30	22
CCOC(=O)N1CCN(CCC(=O)Nc2ccc(OC(F)(F)F)cc2)CC1	nt	nt	-0.0083	nt	nt
Cc1nc2sccc2c(=O)n1-c1cccc(Cl)c1	0.3	0.9	0.64	14	70*
Cc1cc(C)nc(NS(=O)(=O)c2ccc(NC(=S)NC(=O)C(C)(C)C)cc2)n1	1	0.8	1	21	-3
Cc1ccccc1-c1ccc(=O)n(CC(=O)Nc2ccc(N3CCOCC3)cc2)n1	0.9	0.9	-0.037	12	10
CCO[C@@H]1OC(C(=O)NCc2nc3ccccc3[nH]2)=C[C@H](C)[C@H]1CCCO	nt	nt	1.5	nt	nt
Cc1cc(=O)oc2cc(OCC(=O)N3CC(C)OC(C)C3)ccc12 (stereo not given)	0.3	0.8	0.83	19	73*
COc1cc(CCCN2C(N)=NC[C@@H]2Cc2ccc(O)cc2)cc(OC)c1OC	nt	nt	0.048	nt	nt
CC1CCN(CCc2nc3cc(NS(=O)(=O)c4ccc(F)cc4)ccc3n2C)CC1	1	1	0.32	-2	-2
Cc1cc(C)cc(N(C(=O)c2ccc3c(c2)OCO3)C2C=CS(=O)(=O)C2)c1 (stereo not given)	0.5	1.1	-0.082	-13	54*
O=C(NCC1CCS(=O)(=O)C1)Oc1ccccc1 (stereo not given)	0.8	1.1	nt	-5	16
O=C(CC1CC2CCC1C2)OCC(=O)c1c[nH]c2ccccc12 (stereo not given)	0.3	1.2	-3.1	-18	70*
O=[N+]([O-])c1cc([N+](=O)[O-])c(N2CCOCC2)cc1NCc1ccccc1	0.7	0.1	-1	86*	29
COC(=O)c1c(C(=O)OC)c(C)n(Cc2ccco2)c1C	0.6	1	1.2	0	41
COc1ccc(C2CC(c3cccc(OC)c3OC)n3nnnc3N2)cc1 (stereo not given)	0	0.3	1.6	65*	96*
O=C(O)CP(=O)(c1ccccc1)c1ccccc1	1.1	0.9	-0.15	14	-5
CN(C)c1cccc(C(=O)Nc2ccc3nc4n(c(=O)c3c2)CCCCC4)c1	0.2	0.2	-0.85	76*	76*
O=c1[nH]cnc2cc(Cl)ccc12	1.1	0.9	0.26	5	-6
Cc1cccc(NC(=O)CN(C)S(=O)(=O)c2ccc(Cl)cc2)n1	0.7	1.3	-0.0037	-25	33
SMILES	CYP2C19 activ	CYP2C9 act	Cav32 inh	CYP2C9 inh	CYP2C19 inh
CC1CN(S(=O)(=O)c2cccc(C(=O)OCc3cc(=O)oc4cc(O)ccc34)c2)CC(C)O1 (stereo not given)	0.3	0.2	-2.2	83*	69*
O=S(=O)(c1ccccc1)c1nc(-c2ccco2)oc1NCCCn1ccnc1	0	0	0.88	99*	100*
COc1ccc2nc(NC(=O)CN3CCN(C)CC3)sc2c1	1.1	1	0.19	-5	-6
N#Cc1nc(-c2ccco2)oc1N1CCC(Cc2ccccc2)CC1	0.2	0.1	-3	91*	82*
CCCCCCCn1c(=N)n(CC(=O)c2ccco2)c2ccccc21	0.9	1	-2.6*	4	7
O=C(Nc1ccc(F)cc1)c1ccccc1CC[N+](=O)[O-]	0.7	1	0.23	1	30
O=C(Nc1c(F)cc(F)cc1Br)c1cc(-c2ccc(O)cc2)on1	0.1	1.6	-0.64	-58	87*
CCCCC(=O)Nc1cccc(-c2nc3ncccc3o2)c1	0.7	0.6	0.22	36	32

Source: PubChem BioAssay
